The structures appear in SMILES notation. Where “and” joins values, the source holds several entries; their conditions need not be identical. Equal entries are not always repeated. Hit rate of the full screen: of about 360,000 compounds, about 3,700 (1%) were called active. What follows is part of a selection rich in actives, with near analogues and random picks from the rest. Values without a mark were called inactive. Cut-off read from the data, not from the text of the source: active = activation above about 30%; inactive = the rest.

Sequence of D(1A) dopamine receptor (Homo sapiens) (P21728 whole entry, looked up): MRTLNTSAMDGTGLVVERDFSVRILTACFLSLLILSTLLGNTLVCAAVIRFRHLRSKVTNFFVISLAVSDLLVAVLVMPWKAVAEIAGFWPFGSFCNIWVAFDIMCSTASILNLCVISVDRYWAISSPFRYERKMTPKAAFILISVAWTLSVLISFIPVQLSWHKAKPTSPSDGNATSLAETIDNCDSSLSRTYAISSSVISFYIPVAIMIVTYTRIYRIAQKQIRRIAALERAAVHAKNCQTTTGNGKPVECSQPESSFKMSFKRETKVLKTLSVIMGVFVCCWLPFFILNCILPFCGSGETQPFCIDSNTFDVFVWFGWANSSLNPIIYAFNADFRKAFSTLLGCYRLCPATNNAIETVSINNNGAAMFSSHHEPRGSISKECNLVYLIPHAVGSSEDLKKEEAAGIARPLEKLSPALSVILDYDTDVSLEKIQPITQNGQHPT

The assay has as its target D(1A) dopamine receptor (Homo sapiens) (UniProt P21728). In words: Allosteric Agonists of the Human D1 Dopamine Receptor: qHTS. Note: 0% is about no effect. The conditions noted are these: HEK293 T-REx D1 cells, calcium flux, agonist mode; at 2 µM; hits give high values. The method in brief: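 Agonism was scored from calcium flux recorded over 180 s (1 read/s) after pintool compound addition, following a 10-cycle baseline. Cells were inducible force-coupled HEK293 TREx D1, plated overnight at 30 C and loaded with no-wash calcium dye.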
In general terms: qHTS replaces the single test concentration by a dilution series.
Consider `COc1ccc(NC(C)=O)cc1NC(=O)CN1CCN(C2c3ccccc3-c3ccccc32)CC1`, for which the activation is 1.82%. As for `Cc1ccc(O)c(NC(=O)CCS(=O)(=O)c2nc(-c3ccc4c(c3)OCO4)cc(C(F)(F)F)n2)c1`, the figure is 5.29%; as for `Cc1cccc2sc(N(CCCN(C)C)C(=O)CCS(=O)(=O)c3ccccc3)nc12`, 44.5% (active); as for `COc1ccc(-c2noc(CSc3nc4ccc(C)cc4[nH]3)n2)cc1`, 5.23%.

For `Cc1ccc(O)c(NC(=O)c2cc(-c3ccc(F)cc3)no2)c1`, the activation is -1.3%. As for `CCOc1ccc(CNC(=O)Cn2cc3c(n2)-c2c(oc(C(=O)N4CCCC4)c2C)CC3)cc1`, the figure is 0.642%; as for `CN(Cc1nc2ccccc2c(=O)[nH]1)Cc1cc(=O)oc2ccc3ccccc3c12`, -0.344%; as for `Cc1ccc(OCC(=O)Nc2ccc(OCc3cc(=O)n4c(C)csc4n3)cc2)cc1C`, 5.64%. In the case of `COc1cc(=O)[nH]c(=O)n1C(=O)Cc1ccccc1`, the activation is 3.4%. For `Cn1c(=O)c2c(n3c4ccccc4nc13)NC(=O)CC2c1cccc(Cl)c1` (centres undefined), the activation was 3.64%. Then `O=C(COC(=O)c1c2c(nc3ccccc13)CCCC2)c1ccc(Br)s1`, with 8.91%; and `COc1ccc(Cl)cc1NC(=O)c1sc2nc3c(cc2c1N)CN(C)CC3`, with 5%. As for `CCOC(=O)c1cc2ccccc2nc1C`, the figure is 31.8% (active); as for `Fc1cnc(N2CCOCC2)nc1NCc1ccccc1`, 1.23%; as for `Cc1cc2oc(C(=O)N(Cc3ccc(Cl)cc3)Cc3ccco3)c(C)c2cc1Cl`, 18.5%. As for `CCn1cc(C(=O)NCc2ccccc2)c(=O)c2cc(S(=O)(=O)N3CCCCC3)ccc21`, the figure is 1.41%; as for `CN(C)CCCNC(=O)/C=C/c1ccc(OCc2c(F)cccc2Cl)cc1`, 20.4%.

Consider `Cc1ccc(Cl)cc1N(C)C(=O)Cn1nc(Cc2cccnc2)c2ccccc2c1=O`, for which the activation was 3.19%. Then `CCOc1ccc(-n2c(C)nc3c(cnn3-c3ccc(C)cc3)c2=O)cc1`, with 0.209%; and `CCCC(=O)Nc1ccc2oc(-c3ccc(O)c(Br)c3)nc2c1`, with 3.7%. For `c1ccc(C[C@H]2CNCCN2CCC23CC4CC(CC(C4)C2)C3)cc1`, the activation is 39.5% (active). As for `Cc1ccc(CNS(=O)(=O)c2ccc(-c3cc(C(F)(F)F)on3)s2)cc1`, the figure is 0.651%; as for `COc1ccc(C(=O)Nc2cccc(C(=O)OCc3cc(=O)n4c5c(sc4n3)CCCC5)c2)cc1`, 0.659%; as for `O=C(/C=C/c1ccc(F)cc1)NC(=S)NNC(=O)c1cccnc1`, 1.33%. Then `COc1ccc(-c2nc3nc(C)cc(C)n3c2Nc2c(C)cccc2C)cc1`, with 7.65%; and `CC(C)CCN(C(=O)Nc1ccc(Cl)c(Cl)c1)C(C)c1cccs1` (centres undefined), with 23.8%; and `Cc1nn(C)cc1N1C(=O)c2cccc3c(N)ccc(c23)C1=O`, with 244% (active).

As to `CC(Oc1ccc(Br)cc1)C(=O)NC1CCCCCC1` (centres undefined), the activation was 1.77%. `CC1(c2ccc3ccccc3c2)NC(=O)N(CC(N)=O)C1=O` (centres undefined): the activation was 3.93%. Then `CC(C)(c1ccccc1)c1ccc(OCCN)cc1`, with 63.3% (active); and `Cc1ccc(-c2nnc3c4ccccc4c(C)nn23)cc1NC(=O)c1cccc(Br)c1`, with -0.644%. As for `CCOc1ccc2nc(N3CCCN(C(=O)Nc4ccccc4C)CC3)c(C#N)cc2c1`, the figure is 32.7% (active). As for `COCC(C)NS(=O)(=O)c1ccc(N2CCCCS2(=O)=O)cc1` (centres undefined), the figure is 3.35%.

For the molecule `CN(C)c1ccc(C(CNS(=O)(=O)c2cc(F)ccc2F)N2CCOCC2)cc1` (centres undefined), the activation is 5.52%.

In the case of `Cc1cccc(NC(=O)C2CCN(S(=O)(=O)c3c(C)noc3/C=C/c3ccco3)CC2)c1`, the activation is 1.4%. As for `CCOc1cccc2cc(-c3cn4c(n3)sc3cc(C)ccc34)c(=O)oc12`, the figure is 0.779%; as for `CCn1c(=O)c(=O)n(CC)c2cc(N3CCCCC3)c(NC(=O)c3cccc(F)c3)cc21`, -0.479%; as for `COC(=O)C[n+]1cccc2ccccc21`, 87.9% (active). As for `CCc1cccc(C)c1Nc1c(-c2ccc(N(C)C)cc2)nc2ncccn12`, the figure is 51.7% (active); as for `CCc1cc2c(-c3ccccc3)cc(=O)oc2c2c1OCN(Cc1ccc(C)cc1)C2`, 10.6%; as for `Cc1ccc(CN2CCC(CNC(=O)c3cnn(-c4ccc(C)cc4)c3C3CCN(C(=O)OC(C)(C)C)CC3)CC2)cc1`, 33.1% (active).

With `CCc1c(C)sc(NC(=O)C2c3ccccc3Oc3ccccc32)c1C(=O)OC(C)C`, the activation was -0.651%. With `CCOc1ccc(Cn2nnc(C(=O)Nc3ccc(OC)cc3OC)c2N)cc1`, the activation is 6.39%. As for `CC1CCN(S(=O)(=O)c2ccc3c(c2)N(CC(=O)NCCc2ccccc2)C(=O)CO3)CC1`, the figure is 1.33%; as for `CCc1ccc(CNC(=O)c2ccc(CS(=O)c3ccc(Br)cc3)o2)cc1` (centres undefined), 2.59%; as for `CCOc1ccc(/C=C(\C#N)c2nc3ccccc3c(=O)[nH]2)cc1OC`, 3.27%. `COc1ccc(C(=O)NC(=O)CSc2nnc(-c3ccco3)n2-c2ccccc2)cc1`: the activation was 1%. As for `Cc1ccc(S(=O)(=O)N2CCCCC2)cc1NC(=O)c1cccnc1`, the figure is 4.22%; as for `CCOc1ccc(CNC(=O)C2CCCN(S(=O)(=O)N(CC)c3ccc(OCC)cc3)C2)cc1` (centres undefined), -0.432%; as for `COc1ccc(CNc2nc(-c3ccc(Cl)cc3)cc(C(F)(F)F)n2)cc1`, 41.5% (active). As for `COCCCNC(=S)N1CCN(c2nc(-c3cccc(OC)c3)cs2)CC1`, the figure is 6.03%; as for `O=C(Nc1ccc2nc(SCC(=O)N3CCCc4ccccc43)sc2c1)c1ccc(F)cc1`, 5.54%.

Take `COc1ccc(-c2ccc(CNCCCN3CCOCC3)o2)cc1Cl`: the activation was 3.69%. For `C/C(N)=C(/C#N)C(=O)COC(=O)C1=NN(c2ccccc2)C(=O)CC1`, the activation was 2.53%.

For the molecule `COc1cccc(N2CCN(C(=O)CCCCCn3c(=O)[nH]c4ccccc4c3=O)CC2)c1`, the activation is 3.15%. As for `COc1ccc(C2COC(=O)C2=N)c(NC(=O)c2ccccc2)c1` (centres undefined), the figure is 0.266%. As for `COc1ccccc1CNC(=O)c1ccc(CS(=O)c2ccccc2Cl)o1` (centres undefined), the figure is 6.51%; as for `Cc1cccc(NC(=O)N2CCCCCC2)c1C`, 0.571%; as for `CCOC(=O)c1ccc(CN(Cc2ccccc2)S(=O)(=O)c2ccc(Cl)cc2)cc1`, 18.5%. As for `O=C(O)c1c(CNCc2cccc(F)c2)c2ccccc2n1Cc1ccccc1`, the figure is -1.09%; as for `CCCn1c(NCc2ccc(N(CC)CC)cc2)nc2ccccc21`, 15.4%; as for `COc1ccc(C(=O)N2CCC(c3nc4ccccc4o3)CC2)cc1`, 0.0167%.

For the molecule `COc1ccc(NC(=O)Nc2cccc(-c3noc(C)n3)c2)cc1`, the activation is -0.581%. Then `COc1ccc(CCNCc2c(C(=O)O)c(C)n(Cc3cccc(C)c3)c2C)cc1OC`, with 1.85%; and `COc1ccc(/C=C(\C#N)C(=O)ONC2=NCCCCC2)cc1`, with 4.53%; and `CCOC(=O)c1c(C)[nH]c(CCC(=O)Nc2ccc(OC)c(OC)c2)c1C`, with -0.109%. Then `Cc1ccc2nc(COc3cccc(NC(=O)Nc4ccc(C)c(Cl)c4)c3)cc(=O)n2c1`, with -0.44%; and `CCN(CC)c1nn2c(=O)c(C(=O)NCCc3ccccc3)cnc2s1`, with -0.903%. As for `CCCN1C(=O)C(Cc2nc3ccccc3c(=O)n2-c2ccccc2)c2cc(C)ccc21` (centres undefined), the figure is 5.26% and 5.84%.

In the case of `CCc1cc(C(=O)c2ccc(OC)cc2)c(NC(=O)CN2CCN(C)CC2)s1`, the activation was 32.2% (active).

As for `Cc1nn(CCOc2ccccc2)c(=O)n1-c1ccccc1F`, the activation is 1.91%. As to `CC(=O)N1CCN(C(=O)c2cc(-c3ccc(Cl)s3)nc3ccccc23)CC1`, the activation was -0.053%. Then `CCCn1c2ccccc2c2cnn(CC(=O)N(C)c3ccccc3CC)c(=O)c21`, with 0.732%; and `O=C(CCCN1CCc2[nH]c3ccc(F)cc3c2C1)c1ccc(F)cc1`, with 56.3% (active).

As to `Cc1ccccc1OCc1ccc(-c2nc(C#N)c(N3CCCCC3)o2)o1`, the activation is 1.07%. Then `O=C(Nc1ccc2c(c1)OCO2)c1cc(-c2cccc(Cl)c2)on1`, with -1.41%; and `COc1ccc(CCNC(=O)c2ccc(CS(=O)(=O)c3ccc(Br)cc3)o2)cc1OC`, with 17.3%.

As to `COc1cc(Br)cc2cc(S(=O)(=O)c3ccccc3)c(=O)oc12`, the activation is 2.11%. As for `Cc1cc(C)cc(NC(=O)N(C)Cc2ccccc2)c1`, the figure is 2.04%. Then `CCCN(CCC)S(=O)(=O)c1ccc(C(=O)N2CC3CCC(CC3)C2)cc1`, with 37.1% (active).

Take `Cc1ccc(NC(=O)c2ccc(CN3CC(=O)N4CCCCC4C3=O)cc2)c(Cl)c1` (centres undefined): the activation was 1.1%. Then `N=C(N)SCc1cccc2ccccc12`, with 47.6% (active). Then `CCOc1ccc(-c2cc(C)n3nc(C(=O)Nc4ccc(C)c(C)c4)cc3n2)cc1`, with 0.877%; and `Nc1nonc1-n1nnc(C(=O)N/N=C/c2ccc(Cl)cc2)c1-c1ccc2c(c1)OCO2`, with 94.3% (active); and `O=C(Cn1nc(Cc2cccnc2)c2ccccc2c1=O)NCC1COc2ccccc2O1` (centres undefined), with 0.536%.

On to `Cc1ccc(S(=O)(=O)c2c(Nc3cccc(Cl)c3)sc(C(=O)c3ccc4c(c3)OCO4)c2N)cc1`, for which the activation is 61.9% (active). As to `COc1ccc(N2CCN(c3cc(C)nc4nncn34)CC2)cc1`, the activation is 5.83%.

In the case of `Cn1c(COc2ccccc2C(C)(C)C)nc2ccccc21`, the activation is 19.9%.

As to `Cc1ccc2c(c1)N(C(=O)CCC(=O)NCc1ccccc1F)CC(C)O2` (centres undefined), the activation was 1.03%.
